# Measured potencies and affinities stand elsewhere. The source made the active and inactive calls. The rule behind the calls is not given here.
# Assay: SV40 cytopathic effect inhibition and cytotoxicity, confirmation, BSC cells, set 3 (AID 485276)
smiles,measurement,value
Oc1ccc(Cc2ccc(O)cc2)cc1,outcome,inactive

# — PubChem BioAssay AID485276 (Southern Research Specialized Biocontainment Screening …, 2010)
